Compound activity deposited in PubChem BioAssay by NMMLSC.
An excerpt weighted towards active compounds, which were near 2.9% of everything screened.
MEKK2 WT-MEK5: raises or lowers MEK5 binding to wildtype human MEKK2 PB1 domain; Q9Y2U5; bead flow cytometry, Alexa488-MEK5 binding to MEKK2 WT; actives lie on both sides; binding response (% of control), % at 10 µM; hit rate 1.1% among 290,000; in the data active means binding response below about 67% or above about 130%
MEKK3 PB1 HTS: MEKK3-MEK5 PB1 interaction, increase or decrease | binding response (% of control), % at 10 µM | Q99759 | bead-based flow cytometry, Alexa488-MEK5 binding to MEKK3; actives lie on both sides; 0 = blocked by unlabeled MEK5, 100 = vehicle | hit rate 1.4% among 290,000;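 active means binding response more than 3 SD above or below the average of its plate-row segment, actives on both sides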;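 further: Alexa488 bead fluorescence after subtracting the streptavidin-only scavenger bead signal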
B2AR ag: human beta-2 adrenergic receptor agonism by FAP; response, % (concentration not given with the values); P07550; hit rate 0.43% among 340,000; Am2.2-beta2AR cells, FAP receptor internalization, flow cytometry;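 active means response above a set limit, near 3 SD of response in nonfluorescent compounds, cut at about 42% in these data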
MEKK2 mut-MEK5: signal of MEK5 binding to mutant human MEKK2 PB1 domain; hit rate 0.35% among 290,000; percent response, % at 10 µM; AID 1530; bead flow cytometry, Alexa488-MEK5 binding to MEKK2 mutant; in the data active means percent response above about 24%, passing the limit was not always enough
GRK2 inh: blocks RNA aptamer binding to human GRK2. P25098. bead flow cytometry, FAM-aptamer displacement from GRK2. inhibition of aptamer binding, % at 10 µM. hit rate 0.59% among 330,000. AID 488847;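 active means inhibition of aptamer binding above 40%, roughly 3 SD of noise, on plates passing a quality check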;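 further: median bead fluorescence of bound FAM aptamer so fluorescent compounds give negative values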
Target sequence (P25098 whole entry, looked up): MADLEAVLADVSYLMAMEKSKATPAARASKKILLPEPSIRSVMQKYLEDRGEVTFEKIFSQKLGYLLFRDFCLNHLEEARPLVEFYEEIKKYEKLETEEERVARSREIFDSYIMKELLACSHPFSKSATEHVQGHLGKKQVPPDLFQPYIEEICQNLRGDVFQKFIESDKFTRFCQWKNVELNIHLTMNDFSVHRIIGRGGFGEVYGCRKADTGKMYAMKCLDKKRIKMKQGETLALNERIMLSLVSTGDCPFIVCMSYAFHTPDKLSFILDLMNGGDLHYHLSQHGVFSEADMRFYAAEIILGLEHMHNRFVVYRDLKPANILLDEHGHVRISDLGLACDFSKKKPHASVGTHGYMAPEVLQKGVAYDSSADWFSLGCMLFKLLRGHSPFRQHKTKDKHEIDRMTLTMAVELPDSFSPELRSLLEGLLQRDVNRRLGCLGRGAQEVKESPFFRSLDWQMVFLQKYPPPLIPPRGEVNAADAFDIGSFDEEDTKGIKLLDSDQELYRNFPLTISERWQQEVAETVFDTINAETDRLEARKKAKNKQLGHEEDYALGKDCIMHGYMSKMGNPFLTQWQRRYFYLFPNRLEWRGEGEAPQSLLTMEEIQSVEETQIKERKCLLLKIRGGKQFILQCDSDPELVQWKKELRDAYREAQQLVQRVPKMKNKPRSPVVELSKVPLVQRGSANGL
MEKK2wt confirm: raises or lowers MEK5 binding to wildtype human MEKK2, retest. shares compounds with MEKK3 PB1 HTS. bead flow cytometry, Alexa488-MEK5 binding to MEKK2 WT; actives lie on both sides. binding response (% of control), % at 10 µM. hit rate 2.4% among 5,900; in the data active means binding response below about 16% or above about 210%; inactive means in between
MEKK2mut-MEK5: signal of MEK5 binding to mutant human MEKK2, retest; shares compounds with MEKK3 PB1 HTS; bead flow cytometry, Alexa488-MEK5 binding to MEKK2 mutant; percent response, % at 10 µM; hit rate 2% among 5,900; AID 1893; in the data active means percent response mostly above about 71%, no sharp cut-off; inactive means mostly below about 38%;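 further: higher means compound restores mutant binding toward wildtype level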
MEKK3-MEK5 inh: confirmation of inhibitors of MEK5 binding to human MEKK3. shares compounds with MEKK3 PB1 HTS. bead flow cytometry, Alexa488-MEK5 binding to MEKK3; active compounds read low. binding response (% of control), % at 10 µM. hit rate 1.8% among 5,900. AID 1894;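 active means binding response below 72% of control, or above a set upper limit, though filed actives all read lower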;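 further: lower values mean stronger disruption of MEK5 binding to MEKK3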
Of the large screens only hits and unclear results are named; the others gave an inactive call (follow-up assays come after a bar, where shown); [ ] = remark or other dose.

COC(=O)[C@@]1(Cc2ccccc2)[C@H]2C(=O)N(Cc3ccccc3)C(=O)[C@H]2[C@H]2CN=C(SC)N21	none (no result: MEKK2 WT-MEK5, MEKK3 PB1 HTS, MEKK2 mut-MEK5)
O=C(NNc1cc(Cl)ccc1Cl)c1cccs1	MEKK3 PB1 HTS 130.0 | MEKK2wt confirm inactive | MEKK2mut-MEK5 inactive | MEKK3-MEK5 inh inactive
COc1ccc(C[C@H]2CN3C(=NC[C@@H]3Cc3ccccc3)N2C[C@H](C)NC(=O)CCC2CCCCC2)cc1	none (no result: B2AR ag, GRK2 inh)
C[C@@H](CN1C2=NC[C@H](Cc3ccc(O)cc3)N2C[C@H]1Cc1ccc(O)cc1)NC(=O)CCC1CCCCC1	MEKK2 WT-MEK5 141.0 | MEKK2wt confirm inactive | MEKK2mut-MEK5 inactive | MEKK3-MEK5 inh inactive
COc1ccc2nc3cc(Cl)ccc3c(Nc3cc(CN4CCCC4)c(O)c(CN4CCCC4)c3)c2n1	MEKK2 WT-MEK5 138 (no result: B2AR ag) | MEKK2wt confirm inactive | MEKK2mut-MEK5 inactive | MEKK3-MEK5 inh inactive
CN(Cc1ccco1)S(=O)(=O)c1csc(C(N)=O)c1	none
COc1cccc(NC(=O)NC2CCCc3ccccc32)c1 (configuration not stated)	none
CCOc1ccc2c(c1)C(c1ccc(C)cc1)=NNC(c1ccc(OC)cc1)=N2	none
CC(=O)N1c2ccc(S(=O)(=O)NCc3ccco3)cc2CC1C (configuration not stated)	none
O=C(O)COCC(=O)Nc1ccc(Oc2ncnc3cc(Cl)ccc23)nc1	MEKK3 PB1 HTS 48[inhibitor] | MEKK2wt confirm inactive | MEKK2mut-MEK5 inactive | MEKK3-MEK5 inh inactive
Cc1cccc(N2C(=O)c3cccc(Oc4ccc(Cl)cc4)c3C2=O)c1	MEKK3 PB1 HTS 130.0 | MEKK2wt confirm inactive | MEKK2mut-MEK5 inactive | MEKK3-MEK5 inh inactive
O=C(Cn1c(=O)n(-c2ccccc2)c(=O)c2oc3ccccc3c21)Nc1ccccc1	MEKK3 PB1 HTS 131 | MEKK2wt confirm inactive | MEKK2mut-MEK5 inactive | MEKK3-MEK5 inh inactive
Cc1[nH]c2ccccc2c1C(=O)COC(=O)Cn1cnc2ccccc21	MEKK2 mut-MEK5 55.0 | MEKK2wt confirm inactive | MEKK2mut-MEK5 inactive | MEKK3-MEK5 inh inactive
Cc1cc(N=Nc2ccc(C)c(N=Nc3cc(C)c(N)cc3N)c2)c(N)cc1N	MEKK3 PB1 HTS 67.0[inhibitor] | MEKK2wt confirm inactive | MEKK2mut-MEK5 inactive | MEKK3-MEK5 inh 70.0
CCCc1ccc(S(=O)(=O)N2CCN(C(C)C(=O)NCc3ccc(OC)cc3)CC2)cc1 (configuration not stated)	none (no result: MEKK2 WT-MEK5, MEKK3 PB1 HTS, MEKK2 mut-MEK5)
CCCN(C(=O)c1nc2nc(C)cc(C)n2n1)c1c(N)n(Cc2ccccc2)c(=O)[nH]c1=O	none (no result: MEKK2 WT-MEK5, MEKK3 PB1 HTS, MEKK2 mut-MEK5)
CCOC(=O)c1nc2sc3c(c2c(=O)[nH]1)CCCC3	none
COc1cc(OC)c2c(-c3ccccc3)cc(=O)oc2c1C(CCN1CCCC(C)C1)c1ccc2c(c1)OCO2 (configuration not stated)	MEKK2 WT-MEK5 183.0, MEKK2 mut-MEK5 26.0 | MEKK2wt confirm inactive | MEKK2mut-MEK5 inactive | MEKK3-MEK5 inh inactive
Cc1cccc(N=CC=C2OC(C)(C)C(C)(C)O2)c1	none
COc1ccc([N+](=O)[O-])cc1NC1CCCCC1	MEKK3 PB1 HTS 128.0 | MEKK2wt confirm inactive | MEKK2mut-MEK5 inactive | MEKK3-MEK5 inh inactive
Cc1cc(O)c(CN(C)C)c2c1C(=O)/C(=C/c1ccco1)O2	none
CCOC(=O)C1CCCN(CC(=O)Nc2c(C(=O)OC)[nH]c3ccccc23)C1 (configuration not stated)	none
CC(C)NC(=O)NC(=O)CN1c2cccc3cccc(c23)S1(=O)=O	none
COc1ccc(NC(C)=[N+](C)CCNS(=O)(=O)c2ccc(Cl)cc2)cc1Cl	none
c1ccc2c(c1)OC(CCCN1CCCCC1)c1ccccc1S2 (configuration not stated)	MEKK2 WT-MEK5 141.0, MEKK2 mut-MEK5 27.0 | MEKK2wt confirm inactive | MEKK2mut-MEK5 inactive | MEKK3-MEK5 inh inactive
CCc1cc(C(=O)NCC(C)(C)N2CCOCC2)sc1C	none (no result: MEKK2 WT-MEK5, MEKK3 PB1 HTS, MEKK2 mut-MEK5)
O=C(NC(=S)Nc1ccc(N2CCOCC2)cc1)c1cccc(Cl)c1Cl	none
O=C(CN1C(=O)NC2(CCCC2)C1=O)Nc1nc(-c2ccccc2)cs1	none (no result: MEKK2 WT-MEK5, MEKK3 PB1 HTS, MEKK2 mut-MEK5)
C#CCOCCOCCOCCNc1nc(N2CCN(C(=O)[C@H](Cc3ccc(O)cc3)n3cc([C@@H](N)C(C)CC)nn3)CC2)nc(N2CCN(C(=O)[C@H](Cc3cc4ccccc4[nH]3)n3cc([C@@H](N)CC(C)C)nn3)CC2)n1 (some centres not stated)	MEKK2 WT-MEK5 224, MEKK2 mut-MEK5 73 (no result: B2AR ag) | MEKK2wt confirm 231 | MEKK2mut-MEK5 117 | MEKK3-MEK5 inh inactive
Oc1ccccc1CNc1cnc2ccccc2c1	MEKK2 WT-MEK5 -5.0[inhibitor] | MEKK2wt confirm inactive | MEKK2mut-MEK5 inactive | MEKK3-MEK5 inh inactive
CC1CCCCN1CCNC(=O)c1cc2c(-c3ccccc3F)nn(C)c2s1 (configuration not stated)	MEKK2 mut-MEK5 24.0 | MEKK2wt confirm inactive | MEKK2mut-MEK5 inactive | MEKK3-MEK5 inh inactive
CCCCOC(=O)c1ccc(NC(=O)c2ccccc2OC)cc1	MEKK3 PB1 HTS 136.0 | MEKK2wt confirm inactive | MEKK2mut-MEK5 inactive | MEKK3-MEK5 inh inactive
COc1ccc(CC(=O)Oc2ccccc2Cl)cc1S(=O)(=O)N1CCOCC1	none (no result: MEKK2 WT-MEK5, MEKK3 PB1 HTS, MEKK2 mut-MEK5)
COc1ccccc1C(=O)Nc1ccnn1C1CCN(Cc2cn(C)c3ccccc23)CC1	none
COc1cccc(NC(=O)C2CCCN2C(=O)Nc2ccccc2F)c1 (configuration not stated)	MEKK2 WT-MEK5 -2.0[inhibitor], MEKK3 PB1 HTS 1.0[inhibitor] | MEKK2wt confirm inactive | MEKK2mut-MEK5 inactive | MEKK3-MEK5 inh inactive
Cc1ccc(S(=O)(=O)c2nc(N3CCOCC3)sc2Cl)cc1	MEKK3 PB1 HTS 124 | MEKK2wt confirm inactive | MEKK2mut-MEK5 inactive | MEKK3-MEK5 inh inactive
O=C(O)/C=C/c1ccc([N+](=O)[O-])o1	MEKK3 PB1 HTS 130 | MEKK2wt confirm inactive | MEKK2mut-MEK5 inactive | MEKK3-MEK5 inh inactive
COc1ccccc1C(=O)Nc1ccc(S(=O)(=O)N2CCC(C)CC2)cc1	none
NC1=NC2(CCCCC2)N=C(Nc2ccc(Br)cc2)N1	MEKK2 WT-MEK5 141 | MEKK2wt confirm inactive | MEKK2mut-MEK5 inactive | MEKK3-MEK5 inh inactive
Cc1noc(NC(=O)c2ccccc2Cl)c1C#N	none
CCOC(=O)c1c(NC(=O)C2CCCCC2C(=O)O)sc2c1CCCCC2 (configuration not stated)	none
CN(CCC#N)C(=O)COC(=O)c1ccc2c(=O)n3c(nc2c1)CCC3	MEKK3 PB1 HTS 128.0 | MEKK2wt confirm inactive | MEKK2mut-MEK5 inactive | MEKK3-MEK5 inh inactive
Clc1cccc(CNCCNCc2cccc(Cl)c2)c1	MEKK2 WT-MEK5 187 | MEKK2wt confirm inactive | MEKK2mut-MEK5 inactive | MEKK3-MEK5 inh inactive
CCN(CC)S(=O)(=O)c1ccc2[nH]c(=O)cc(C(=O)Nc3ccccc3N3CCOCC3)c2c1	none (no result: MEKK2 WT-MEK5, MEKK3 PB1 HTS, MEKK2 mut-MEK5)
